SW480 rerep: induces DNA re-replication in SW480 colon adenocarcinoma cells; SW480 DNA re-replication, Hoechst DNA content imaging, 48 h; Potency, µM (series often up to 46.1 µM), for inactives: at the top dose re-replication activation, actives largely listed as activators; 340,000 tested, 1.8% active; AID 624297; also: potency is read from the fitted curve at half-maximal effect; % of control where 0% means no effect; nearly all actives have a fitted effect of over 55% in size
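DNA re-replication was detected as more nuclei of elevated Hoechst intensity after 48 hr exposure to compound (23 nL pinned per well of 250 cells).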
KB-3-1 tox: kills parental KB-3-1 adenocarcinoma cells; AID 1347075; 400,000 tested, 1.4% active; KB-3-1 viability, CellTiter-Glo ATP luminescence, 72 h; Potency, µM (series often up to 46.1 µM), hits mostly cytotoxic; also: potency is read from the fitted curve at half-maximal effect; % is scaled to controls: 0 for no effect and ±100 for the full control effect; nearly all actives have a fitted effect of over 60% in size
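Using CellTiter-Glo luminescence, growth of non-resistant KB-3-1 adenocarcinoma cells is assessed 72 h after pin-tool compound addition at 37 °C. Normalized responses across the concentration series yield fitted curves.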
MCF10A rerep: DNA re-replication induction in MCF 10a cells. MCF 10A DNA re-replication, Hoechst nuclear intensity, 48 h. Potency, µM (doses to about 46.1 µM), for inactives: top-dose activity, positive = re-replication, most hits filed as activators. 350,000 tested, 2.9% active; also: potency is read from the fitted curve at half-maximal effect; % of control where 0% means no effect; nearly all actives have a fitted effect of over 50% in size
KB-V1 cytotox: KB-V1 MDR subline cytotoxicity; KB-V1 MDR cells viability, CellTiter-Glo, 72 h; AID 1347076; Potency, µM (titrated, usually from 46.1 µM), hits mostly cytotoxic; 400,000 tested, 3.4% active; also: potency is read from the fitted curve at half-maximal effect; % is scaled to controls: 0 for no effect and ±100 for the full control effect; nearly all actives have a fitted effect of over 60% in size
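Potencies derive from concentration-effect curves fitted to normalized luminescence (CellTiter-Glo) of KB-V1 cells treated for 72 h at 37 degrees C in phenol-red-free DMEM containing 10% FBS.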
Giardia kill: Giardia lamblia killing | Giardia lamblia trophozoite viability | activity change, % at 7.66 µM, hits read low | 340,000 tested, 0.15% active | AID 540267; in the data active = activity change below about -80%; inconclusive = between about -30% and that limit;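 also: parasites exposed to compound for two days anaerobically before the ATP read; % is scaled to controls: 0 for no effect and ±100 for the full control effect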
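Viability, read as ATP luminescence: trophozoites at 100 cells/well, compound added, 48 hrs anaerobic at 37 deg C, then 15-30 min room-temperature development before reading.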
ASM inhibitor: inhibitors of human secretory acid sphingomyelinase; placental ASM, HMU-PC fluorogenic substrate, 60 min; Potency, µM (highest dose often 57.5 µM), for the others: top-dose activity change, negative = inhibition, most hits filed as inhibitors; 340,000 tested, 0.006% active; AID 504937; also: potency is read from the fitted curve at half-maximal effect
Target sequence (P17405 47-631 limits assumed): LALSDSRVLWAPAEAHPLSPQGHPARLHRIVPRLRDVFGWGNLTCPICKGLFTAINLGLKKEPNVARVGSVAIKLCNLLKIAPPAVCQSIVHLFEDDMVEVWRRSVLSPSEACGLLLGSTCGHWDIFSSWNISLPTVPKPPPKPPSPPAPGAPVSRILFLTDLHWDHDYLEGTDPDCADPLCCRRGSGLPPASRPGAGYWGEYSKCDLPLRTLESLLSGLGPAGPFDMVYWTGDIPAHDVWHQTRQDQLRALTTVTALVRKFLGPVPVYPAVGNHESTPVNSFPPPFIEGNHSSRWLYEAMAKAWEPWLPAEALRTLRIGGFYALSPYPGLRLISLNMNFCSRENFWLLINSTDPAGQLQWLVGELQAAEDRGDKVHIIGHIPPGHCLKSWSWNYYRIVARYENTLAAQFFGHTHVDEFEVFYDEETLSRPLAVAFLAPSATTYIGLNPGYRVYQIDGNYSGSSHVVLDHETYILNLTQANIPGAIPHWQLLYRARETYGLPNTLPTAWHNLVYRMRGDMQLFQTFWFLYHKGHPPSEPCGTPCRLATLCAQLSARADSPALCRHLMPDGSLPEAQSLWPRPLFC
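Human placenta-derived ASM preincubated with compound 10 min at room temperature, then reacted with 9 uM (final) fluorogenic HMU-PC substrate for 60 min at 37 C. Stop solution raises pH to 10; fluorescence read at Ex 386/Em 447 nm.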
* = called active by the depositor; i = inactive; ? = inconclusive; . = not tested or not shown. Compounds with a hit are over-represented: about 6.9% of the library has one in this group of screens. Unless noted, calls follow the shape of the dose curve; as a rule, active = well fitted curve in the direction sought with a large enough effect; inconclusive = small, poorly fitted or top-dose-only effect, or another doubt; inactive = no such curve, though single readings can be large; an effect the other way counts as inactive or inconclusive.

SMILES	SW480 rerep	KB-3-1 tox	MCF10A rerep	KB-V1 cytotox	Giardia kill	ASM inhibitor
CN(C)c1ccc(C(c2ccc(N(C)C)cc2)C(O)c2ccccc2)cc1 (configuration not stated)	-3%	i	23%	16µM*	6	2%
CCCC(c1nnnn1CC1CCCO1)N1CCN(c2cc(Cl)ccc2C)CC1 (configuration not stated)	19%	?	5.2µM*	?	21	-2%
CCOC(=O)C1=C(C)OC(=Cc2ccccc2)C1=O	.	i	.	i	.	.
CC1=CCC(C(C)(C)O)CC1 (configuration not stated)	0%	.	6%	.	.	.
CCOC(=O)Nc1cccc2ccccc12	-2%	i	-4%	i	-3	1%
CCCCn1nnc(NC(=O)c2ccc(-c3ccccc3[N+](=O)[O-])o2)n1	12%	i	0%	i	2	4%
Cc1ccc2nc3c(c(Nc4ccc(C)c(C)c4)c2c1)CCC3	.	i	.	18µM*	.	.
Cc1cc(C)cc(NC(=O)CSc2oc(-c3cccs3)nc2S(=O)(=O)c2ccccc2)c1	.	i	.	i	.	.
CC(=O)Oc1ccc(OC(C)=O)c(SCCCCCN2CCOCC2)c1	?	i	4.1µM*	i	-2	-1%
Cc1ccccc1N1CCN(C2=NC(=O)/C(=C\c3cccs3)S2)CC1	?	?	6.5µM*	i	10	-20%
COC(=O)c1sc2ccccc2c1-n1cccc1C(=O)C(=O)Nc1ccc(OC)cc1	-5%	5.8µM*	28%	8.2µM*	7	-8%
O=C(NCCc1nc2ccccc2[nH]1)C1CCC(=O)N(CCc2cccc(F)c2)C1 (configuration not stated)	-7%	i	-1%	i	10	.
N#Cc1c[nH]n2c(NC3CCCCC3)c(-c3ccccc3F)nc12	.	i	.	i	.	.
Cc1cc(C)cc(-n2c(C)cc(/C=N/NC(=O)CSc3ncccn3)c2C)c1	?	?	18µM*	?	-7	-5%
Cc1ccc(S(=O)(=O)N(C)c2ccc(OCC(=O)Nc3nc4c(ccc5ccccc54)s3)cc2)cc1	-47%	i	1%	4.1µM*	2	3%
O=C1NC(=Nc2cccnc2)S/C1=C/c1ccc(F)cc1	?	?	7.3µM*	?	3	-5%
Cc1ccc(CN(CC(=O)N/N=C/c2ccccc2[N+](=O)[O-])S(=O)(=O)c2ccc(C)cc2)cc1	18%	i	5%	i	3	-9%
CC(=O)NC(C(=O)c1ccccc1)C(=O)c1ccccc1	0.52µM*	i	-73%	i	-8	-1%
Cc1cccc(NS(=O)(=O)c2ccc(Cl)c(C(=O)Nc3ccccc3C)c2)c1	.	i	.	i	.	.
O=C(COC(=O)C1CCCC1)Nc1ncc(Cl)cc1Cl	-3%	i	2%	i	8	1%
COc1ccc(S(=O)(=O)NC(=O)C2(C)CCN2C(=O)C2(c3ccccc3)CCCC2)cc1 (configuration not stated)	.	i	.	i	.	.
COc1cc(C(=O)NC(=S)Nc2ccc(Cl)cn2)cc(OC)c1OC	18µM*	i	?	?	?	-4%
CCOC(=O)c1[nH]c2ccc(OC)cc2c1NC(=S)N1CCN(c2cccc(C)c2C)CC1	?	i	15µM*	i	-21	-9%
NC(=O)N/N=C/c1ccc([N+](=O)[O-])o1	?	i	0%	?	?	-4%
Cc1ccc(CNCC(O)(c2ccccc2)c2ccc(Cl)cc2)cc1 (configuration not stated)	?	i	26%	?	-6	-1%
COc1ccc(NC(=O)c2oc3ccccc3c2C)c(OC)c1	0%	?	-1%	21µM*	6	60%
